Records with an inconclusive call do not appear. Where a call stands in place of a potency, no number is given. Activity calls are given as the source filed them. The call rests on the fitted dose curve; in most records, active means well fitted cell-killing curve with a large enough effect in the repeat runs; inconclusive means weak or mixed curves; inactive means flat fitted curve, though single readings scatter.

This experiment can be described thus: qHTS assay to identify small molecule antagonists of the TGF-beta/Smad signaling pathway - cell viability counter screen (AID 1346824). Further: nearly all actives have a fitted effect of over 50% in size. The following applies: SBE-bla HEK293T viability, CellTiter-Glo luminescence; series mostly up to 76.8 µM. An excerpt:
U.S. Tox21 Program National Center for Advancing Translational Sciences [NCATS] NIH Chemical Genomics Center [NCGC] U.S. Environmental Protection Agency [EPA] National Institutes of Environmental Health Sciences [NIEHS] National Toxicology Program [NTP] U.S. Food and Drug Administration [FDA] Tox21 Assay Overview: Transforming growth factor beta (TGF-beta) superfamily consists of a large number of structurally related dimeric proteins that act as hormones or local mediators in regulating a wide range of biological functions. This superfamily includes TGF-betas themselves, the bone morphogenetic proteins (BMPs) and the activins. These ligands induce oligomerization of serine/threonine receptor kinases and phosphorylate the cytoplasmic signaling molecules of Smad protein family. CellSensor SBE-bla HEK 293T cell line (Life Technologies, Carlsbad, CA), responsive to TGF-beta was used to screen Tox21 10K compound library for identification of agonists/antagonists of the Smad signaling pathway. This cell line contains a beta-lactamase reporter gene under control of the Smad binding element (SBE) stably integrated into HEK 293T cells. Also cytotoxicity of the compounds was tested in parallel by measuring the cell viability using CellTiter-Glo assay system in the same wells.
Tox21 Assay Protocol Summary: SBE-bla HEK 293T cells were dispensed at 4,000/well in 5 uL of assay medium into black wall/clear-bottom 1536-well plates using a Multidrop Combi (ThermoFisher Scientific, Waltham, MA) dispenser. After the assay plates were incubated at 37 C and 5% CO2 for an overnight, 23 nL of compounds dissolved in DMSO, positive controls or DMSO only was transferred to the assay plate by a Pintool station (Kalypsys, San Diego, CA). Compound transfer was followed by the addition of 1 uL of 0.25 ng/mL TGF-beta1 or assay buffer using two separate tips of Flying Reagent Dispenser (FRD, Aurora Discovery, San Diego, CA). The assay plates were incubated at 37 C and 5% CO2 for 5 hr. One uL of LiveBLAzer B/G FRET substrate (Life Technologies) was added using a Flying Reagent Dispenser (FRD, Aurora Discovery, San Diego, CA) and the plates were incubated at room temperature for 2 hr. Fluorescence intensity (405 nm excitation, 460 nm and 530 nm emissions) was measured using an Envision plate reader (PerkinElmer, Shelton, CT). For cytotoxicity read, 4 uL of CellTiter-Glo reagent (Promega Corporation, Madison, WI) was added to each well of the assay plates using FRD. After 30 min incubation at room temperature, the luminescence intensity was measured using ViewLux plate reader (PerkinElmer).
A general note: Quantitative high-throughput screening tests each substance at several concentrations.
On to `C=C(C)C(=O)OCCCCCCCCCCCC`, for which the Potency result is “inactive”.

As to `CC1COc2ccccc2N1C(=O)C(Cl)Cl` (stereo not given), the Potency result is “inactive”.

On to `O=C(O)c1cc(-c2ccccc2)nc2ccccc12`, for which the Potency result is “inactive”.

In the case of `CCCCCC/C=C/CCCCCCCC(=O)O`, the Potency entry is “inactive”.

Take `C=C(C)C(=O)OCCCCCC`: the Potency result was “inactive”.

Regarding `O=C1CCCCC1`, the Potency entry was “inactive”.

In the case of `NC(=O)/N=N/C(N)=O`, the Potency result is “inactive”.

`Cn1c([N+](=O)[O-])cnc1COC(N)=O`: the Potency result is “inactive”.

Regarding `Nc1nc2ncc(CNc3ccc(C(=O)N[C@@H](CCC(=O)O)C(=O)O)cc3)nc2c(=O)[nH]1`, the Potency entry is “inactive”.

On to `CC(C)(C)C(=O)C1C(=O)c2ccccc2C1=O`, for which the Potency result was “inactive”.

On to `C[C@@H]1O[C@@H](OC[C@H]2O[C@@H](Oc3c(-c4ccc(O)c(O)c4)oc4cc(O)cc(O)c4c3=O)[C@H](O)[C@@H](O)[C@@H]2O)[C@H](O)[C@H](O)[C@H]1O`, for which the Potency entry is “inactive”.

Regarding `CNC[C@H](O)[C@@H](O)[C@H](O)[C@H](O)CO`, the Potency entry is “inactive”.

`NCCc1ccc(O)c(O)c1`: the Potency entry is “inactive”.

With `Clc1cc(Cl)c(Cl)cc1Cl`, the Potency entry was “inactive”.

As to `CC(=O)CCc1ccccc1`, the Potency result is “inactive”.

As for `CCC(=O)O`, the Potency result is “inactive”.

Consider `CCCCOCCOCCOC(=O)CCCCC(=O)OCCOCCOCCCC`, for which the Potency result is “inactive”.

Regarding `Cc1ccc(C(=O)O)o1`, the Potency entry is “inactive”.

Consider `C=CC(=O)OCCCCCCCC(C)C`, for which the Potency entry was “inactive”.

Turning to `CN(C)c1ccc(C(=N)c2ccc(N(C)C)cc2)cc1`, the Potency entry was “inactive”.

Take `CCCCC/C=C\C/C=C\CCCCCCCC(=O)OC`: the Potency entry was “inactive”.

As to `CCCCCCOC(C)=O`, the Potency result is “inactive”.

As for `CCCCC(CC)C(=O)OCCOCCOCCOC(=O)C(CC)CCCC` (stereo not given), the Potency entry was “inactive”.

As for `CC(C)(N=C=O)c1cccc(C(C)(C)N=C=O)c1`, the Potency entry was “inactive”.

With `Cc1ccc(N)c(S(=O)(=O)O)c1`, the Potency entry is “inactive”.

For the molecule `CC(C)(C)C1CCC(O)CC1` (stereo not given), the Potency entry is “inactive”.

For `CC1=CC[C@H]2C[C@@H]1C2(C)C`, the Potency result was “inactive”.

Consider `O=c1c(-c2ccc(O)cc2)coc2cc(O)ccc12`, for which the Potency entry is “inactive”.

For `CC(C)Cc1ccccc1`, the Potency entry was “inactive”.

Consider `CC1(C)O[C@@H]2C[C@H]3[C@@H]4C[C@H](F)C5=CC(=O)CC[C@]5(C)[C@H]4[C@@H](O)C[C@]3(C)[C@]2(C(=O)CO)O1`, for which the Potency entry is “inactive”.

In the case of `CC#C[C@]1(O)CC[C@H]2[C@@H]3CCC4=CC(=O)CCC4=C3[C@@H](c3ccc(N(C)C)cc3)C[C@@]21C`, the Potency entry was “inactive”.

For the molecule `O=[N+]([O-])c1cc(N(CCO)CCO)ccc1NCCO`, the Potency result is “inactive”.

For `C=C(C)C(=O)OCCC[Si](OC)(OC)OC`, the Potency entry was “inactive”.

In the case of `O=C1O[C@H](CO)[C@@H](O)[C@H](O)[C@H]1O`, the Potency entry was “inactive”.

Take `Oc1c(Cl)cc(Cl)c(Cl)c1Cl`: the Potency entry was “inactive”.

With `C=C1CC[C@H](O)CC1=C/C=C1\CCC[C@]2(C)[C@@H]([C@H](C)/C=C/[C@H](C)C(C)C)CC[C@@H]12`, the Potency result is “inactive”.

`COC(=O)c1ccc(C(=O)OC)cc1`: the Potency entry was “inactive”.

For the molecule `CCCCCCCCCCC=CC1CC(=O)OC1=O` (stereo not given), the Potency entry is “inactive”.

For the molecule `NC(=O)NNc1ccccc1`, the Potency entry is “inactive”.

With `CS(=O)(=O)c1ccc([C@@H](O)[C@@H](CO)NC(=O)C(Cl)Cl)cc1`, the Potency result was “inactive”.

Values taken from PubChem BioAssay (Tox21).
